Assay results published in publication PMC12864922, “TDP-43 directly inhibits mRNA accumulation in neurites through modulation of mRNA stability”.
The full ranking holds about 9,900 sequences; the median of “r (bound/input frequency ratio)” is about 0.7, and the highest 2% start at about 6.5. Shown is part of a subset that was picked to be rich in the highest values.

B1: ENSMUSG00000090935.16|Synj2bp (ssRNA)
RNA: GGGAGUUCUACAGUCCGACGAUCGCUUCGAUAUCCGCAUGCUAAUAUGAACGGACGGGUGGAUUAUUUAGUCACGGAGGAAGAGAUCAACCUGACGAGAGGACCUUCGGGUAAAUGGCCAAGAUCUGAAGAACCUGCUGCACCAAGAUGCUGUAGACCUCUUCCGUAAUGCGGGAUGUGCUGUGUCCCUGAGAGUACAGCACAGGUUACCAGUGCAGAAUGGACCUAUAGUACAUCGAGGUGAAGGAGAGCCAAGUGGAGUUCCUGUAGCUAUGGUGCUGCUACCAGUGUUUGCCCUCACCAUCUCUUGCGGUCGCACUAGUGUGGAAUUCUCGGGUGUCAAGG
B2: ENSMUSG00000061578.1096|Ksr2 (ssRNA)
RNA: GGGAGUUCUACAGUCCGACGAUCGCUUCGAUAUCCGCAUGCUAAGAAGGCUGGGGGAGCUUUCAGGGGUGUGGCCAGUUAUGUACAGAUGUGAAGCUGAGGUCUGAAGGAAAUGGAGGAAGUAGGAAGAUCAGACUGGUUGAAUUAGAAGUCUGUCACUCUAGGUGCUAAGUGACCUUGGACCCAGUCAGUUCUUGGAUUUCUGUUGUAGCCCAGGCUAGCCUCGAACCCUUGAUCCUCCUGUUCCUGGUAGAGAAACAGCCACUAAAUGGUGGGAUAGAAUGUGACUGCUCUAUCCCCGAUCCUCUUGCGGUCGCACUAGUGUGGAAUUCUCGGGUGUCAAGG
B3: ENSMUSG00000029636.193|Wasf3 (ssRNA)
RNA: GGGAGUUCUACAGUCCGACGAUCGCUUCGAUAUCCGCAUGCUAAGCCAGUUGCCCGGGCAGAGACCUGACUUCCCCUCUCCUGCCCUGAUCCUUUUUACCAAAUGGCGAUUCCAUAGUCCUGGCUGAGGCAGGGGCUCAAAGUCCAGUGUCUGCUUUGCAAUUCUGGAAGGACAGCUGCUUAUUUAAAUAAGUCUGUGAUAUCCGCAGGCUUGGGUUACAGGGAGGACCUUGCAGAGGGACCAGGACACUGCCUUCCCUUAGGUGCAUUAUUUACGUGGCCUGCAGCUCUUAAUAUCUCUCACCUCUUGCGGUCGCACUAGUGUGGAAUUCUCGGGUGUCAAGG
B4: ENSMUSG00000058297.30|Spock2 (ssRNA)
RNA: GGGAGUUCUACAGUCCGACGAUCGCUUCGAUAUCCGCAUGCUACAGGCAACUUAGCAAAUGGAUCCGGAAGUCAGUGCGGAGGACCCUGGCUCCAGUGGGGGAGGACUGGGGAGUGUGGCUUGUGUGUAUGUGUGAUAUGAGAUGUGUGUGUAUGAUGUGAGAUGUGAGUGUGUGAUGUGAGAUGUGUGUAUGUGAGAUGUGUGUGUGUGUGUGUGUGUGUGUGAUGUGAGUCACCCAAAGGUCCCUAUGUUAUUGAUUUUCAAAUGCACACUUUCACACACAAGGAUACACUAACAGACCAACUCUUGCGGUCGCACUAGUGUGGAAUUCUCGGGUGUCAAGG
B5: ENSMUSG00000058297.31|Spock2 (ssRNA)
RNA: GGGAGUUCUACAGUCCGACGAUCGCUUCGAUAUCCGCAUGCUAACUUAGCAAAUGGAUCCGGAAGUCAGUGCGGAGGACCCUGGCUCCAGUGGGGGAGGACUGGGGAGUGUGGCUUGUGUGUAUGUGUGAUAUGAGAUGUGUGUGUAUGAUGUGAGAUGUGAGUGUGUGAUGUGAGAUGUGUGUAUGUGAGAUGUGUGUGUGUGUGUGUGUGUGUGUGAUGUGAGUCACCCAAAGGUCCCUAUGUUAUUGAUUUUCAAAUGCACACUUUCACACACAAGGAUACACUAACAGACCAAAAUCAACUCUUGCGGUCGCACUAGUGUGGAAUUCUCGGGUGUCAAGG
B6: ENSMUSG00000058297.31|Spock2|65:69;73:86;95:106;120:126;135:144;150:175 (ssRNA)
RNA: GGGAGUUCUACAGUCCGACGAUCGCUUCGAUAUCCGCAUGCUAACUUAGCAAAUGGAUCCGGAAGUCAGUGCGGAGGACCCUGGCUCCAGUGGGGGAGGACUGGGGACACACGCUACACACAUACACACAUAUGAGAACACACACAUACAUGUGAGAUGUGACACACACAUGUGAGAACACACAUACUGAGAACACACACACACACACACACACACACAUGUGAGUCACCCAAAGGUCCCUAUGUUAUUGAUUUUCAAAUGCACACUUUCACACACAAGGAUACACUAACAGACCAAAAUCAACUCUUGCGGUCGCACUAGUGUGGAAUUCUCGGGUGUCAAGG
B7: ENSMUSG00000058297.30|Spock2|71:75;79:92;101:112;126:132;141:150;156:181 (ssRNA)
RNA: GGGAGUUCUACAGUCCGACGAUCGCUUCGAUAUCCGCAUGCUACAGGCAACUUAGCAAAUGGAUCCGGAAGUCAGUGCGGAGGACCCUGGCUCCAGUGGGGGAGGACUGGGGACACACGCUACACACAUACACACAUAUGAGAACACACACAUACAUGUGAGAUGUGACACACACAUGUGAGAACACACAUACUGAGAACACACACACACACACACACACACACAUGUGAGUCACCCAAAGGUCCCUAUGUUAUUGAUUUUCAAAUGCACACUUUCACACACAAGGAUACACUAACAGACCAACUCUUGCGGUCGCACUAGUGUGGAAUUCUCGGGUGUCAAGG
B8: ENSMUSG00000031028.17|Tub|206:210 (ssRNA)
RNA: GGGAGUUCUACAGUCCGACGAUCGCUUCGAUAUCCGCAUGCUACUCUGUCCAGCUUUGACAGCAAGCUGGCCUGCGAGUAGAGGCCCCCCACUGCCUUUAGGUGGCCCAGUCCGGAGUGGAGCUUGCCUGCCUGCCAAGACAGCCCUGCCUACCCUCUGUUCAUAGGCCCUCUAUGGGCUUUCUGGCCUUACCAACCAGAGACUGGCUGCUCUGCCUCUGCUGCUGAAGCAGGGGGGACAGCAAAUGGCAUACACAGGAGAAGAAUAUUUCUGUGCCCCAAGGUCAACACACAUGCCCAGUCCCUCUUGCGGUCGCACUAGUGUGGAAUUCUCGGGUGUCAAGG
B9: ENSMUSG00000031028.285|Tub (ssRNA)
RNA: GGGAGUUCUACAGUCCGACGAUCGCUUCGAUAUCCGCAUGCUAUGCAGGUAAGGAGGCUGGAUUGAUGUAAAUGGAAGUAGUACUUUAAGAAAGCUCUAGAUUUCCCAGGUUGGACACUCGACGAAAGGCACACCUGCUGCAGCAGGUUCUGACACACCUGAGCCAUACAUUGCCAUCAGAGAACCCUCAGCGAGGUAGCCUUUGUUUACAGUCUAGUUUCUAGAGGGCAGUAGGACUUCCAUGCUGGGGCUGGCCUAUCUCCUGAUGAAAGAUUACAGUGCCAUCUCCUUCCCAUAGUUCUGCUCUUGCGGUCGCACUAGUGUGGAAUUCUCGGGUGUCAAGG
B10: ENSMUSG00000061578.738|Ksr2 (ssRNA)
RNA: GGGAGUUCUACAGUCCGACGAUCGCUUCGAUAUCCGCAUGCUAUUGUCUAAGGCUGUGGGUUUUAAAUACCUGCUGCAGGCCUCCCAUCUCUGGCUCUUUGUUUCCACUCUGGCCCAAGUUUGAGUCUCCAUAUGGGCCCUUCCUGUCCUCAUGCCCUGCCUGUCUUCAUUCCACCCAUCCACCCUCCUAAGGAUUGGUCUUGUUCCGAGAGUGAUCCUGGUAACGCCAAGCCUCCCUCUGCCCCUGUGUUGGCUUCUGUGACGGACUACCACACACCAAGAGGUUUUUCACAGUGAAGAUGUCUCUUGCGGUCGCACUAGUGUGGAAUUCUCGGGUGUCAAGG
B11: ENSMUSG00000061578.1348|Ksr2 (ssRNA)
RNA: GGGAGUUCUACAGUCCGACGAUCGCUUCGAUAUCCGCAUGCUACUCUUCCUCCUGUCCCACAGCCCCCAGGUCAGAGCCAAGCGCAUCAUCUGCAGCACACAUGUCUGUCUCCACAGGCAAGCAACCUUGCCAAGGCAGGCCAGACAGGACAGCCCAGCUUCCCACUCCAGACAUGUUGUUCUUACAUCUCUGACCCAGUGAUCUUUCUAGGGGUCUGUCACAUGUCCCAACAGGUGGACAGCUCUCCAAGUCACCAACCUGAGGAAAAUAUCCCUCCUUGUAAAAAGGCUUUCUCUUUGUAACUCUUGCGGUCGCACUAGUGUGGAAUUCUCGGGUGUCAAGG
B12: ENSMUSG00000029028.239|Lrrc47 (ssRNA)
RNA: GGGAGUUCUACAGUCCGACGAUCGCUUCGAUAUCCGCAUGCUAGUGCGAGAGCCGUUAGCUGUCAGAACUAGUGAAGCUCCAGGCUCCUCGUGGCAGACCCUGGACAACGCUGGUAGCUGUUCUCCAUGAGACACGGCUGCUCACAGGUCCCUUUGAGUGGCUGUGGCAAGUACUCACCUACUAAGUGUUUAGGGUGGAGCUAUCCUGUGCUCACCCUGUCUCCCCCCAGUUCCUGCUGUUCCCUCCAGCCCAGCCCAGCCCAGGUGUGAGAUUCAUUGAGAUUUUUGAAACUGUUUUUACAGCUCUUGCGGUCGCACUAGUGUGGAAUUCUCGGGUGUCAAGG
B13: ENSMUSG00000029028.154|Lrrc47 (ssRNA)
RNA: GGGAGUUCUACAGUCCGACGAUCGCUUCGAUAUCCGCAUGCUAGCUUGUUUCCAGGCACCGUGCUGCCGCCAUGCUCCCAGGGCAGCAUCUGCCUUCCACGGCUGUGCUUGGAACUGUAGUGCUGGUCGUUGUUGGCACAUCUGCGCCUUGGCCAAGGAAGUUAUCUAUGUCCGUGUAGUCCUUUGUAGUCAGACAGAUGCUUCGUGGACUGUGCCUCACACAUGGCCCUGCAGGCUCCAUGUCAGCGUGUCCCACUAUUCAUGUCCCAUCUCUGUGCAUCCUGACUGCGCACAUCCCAUCUCCUCUUGCGGUCGCACUAGUGUGGAAUUCUCGGGUGUCAAGG
B14: ENSMUSG00000061578.113|Ksr2|98:102;184:189;252:256 (ssRNA)
RNA: GGGAGUUCUACAGUCCGACGAUCGCUUCGAUAUCCGCAUGCUACUCCCAUUUUGUAAGAACACUGUUCUAACUCACCUCAUGCCCACGCUACCCUGGGCAACUGGAGAACACCAUAGCGUUUCAGCUGAUGUGACAUUUGCACACACCUUUACCAGUUCACCAUCAUUCAUGGCUUCCCCCAAAGUCCCGAGUCCUGAGAACCGGGGCUGUGGCAAGAGAGUUCUGCACACAUCUCUCUGUGGGGCUAGCAAUGCCGGGGUUAAGUUCUCCCUCGGUGAUGGAGACGGUCCUGGCAUACCAUGCUCUUGCGGUCGCACUAGUGUGGAAUUCUCGGGUGUCAAGG
B15: ENSMUSG00000034801.54|Sos2 (ssRNA)
RNA: GGGAGUUCUACAGUCCGACGAUCGCUUCGAUAUCCGCAUGCUAUCAAUGACCUUGGCCAUAUGUAGUCAUUGACACUGGAAUAGUAUUUGUAAAGGUUUUUAAUUUAUUCAAAAAGACAUAGUAUUUUAGUACUUUUUACAGAAAUGCUACUGAUUAAAUAAGCUCUUAAGAAUUAGUAAACUUGUUGGAUGGCAGUGGCCCACAGCUGUAAUCCCAGCACCCUGGUUGCAGGGGCAGGUGGGCUUCAGGGUUUGAGAGCAGCCUGGUCUACAGAGCAAGUCCCAGGACAGCCAGGGCUACACCUCUUGCGGUCGCACUAGUGUGGAAUUCUCGGGUGUCAAGG
B16: ENSMUSG00000090935.235|Synj2bp (ssRNA)
RNA: GGGAGUUCUACAGUCCGACGAUCGCUUCGAUAUCCGCAUGCUAGGGGACUAGGGGAUCAUAUUCCCUCAUAUAUAAUCAAGACUCAUAUUGAAAAAUGAGUUCUGGAUUGUAAAGAGAACUUACUUUUUCCACUUGCCUGUAAGUCUUUGUCCACAAGUUAAAAACAUACACAGUGCUAAGGAAUGAUCAUAACUGAAACAUUUCAAGAACUAUUAGCAGAGCAUGUAUAUUGAGGAUGGGGAAGUUAGCUUUAAAAGAGAAUGCUCAGUCAGUGACAUUAGGAAAAUAAUGACUGAAGCAAUCUCUUGCGGUCGCACUAGUGUGGAAUUCUCGGGUGUCAAGG

Target: TDP-43 (Homo sapiens, UniProt Q13148 1-414)
Sequence (Q13148 whole entry): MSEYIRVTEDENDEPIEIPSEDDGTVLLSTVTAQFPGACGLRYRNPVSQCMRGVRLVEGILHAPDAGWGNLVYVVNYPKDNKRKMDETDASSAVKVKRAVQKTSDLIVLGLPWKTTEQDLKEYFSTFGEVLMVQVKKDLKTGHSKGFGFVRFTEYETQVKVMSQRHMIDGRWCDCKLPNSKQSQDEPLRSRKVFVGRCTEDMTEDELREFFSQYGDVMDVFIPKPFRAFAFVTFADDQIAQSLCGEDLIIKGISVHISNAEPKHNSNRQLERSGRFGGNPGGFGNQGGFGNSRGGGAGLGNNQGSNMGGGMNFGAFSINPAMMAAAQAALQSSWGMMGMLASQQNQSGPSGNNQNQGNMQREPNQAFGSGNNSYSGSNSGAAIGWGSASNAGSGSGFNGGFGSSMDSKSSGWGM
Experiment: RNA Bind-n-Seq with designed 260-mer pool; 25 mM Tris-HCl, 150 mM KCl, 3 mM MgCl2, BSA (printed 500 mg/mL), 20 units/mL SUPERase IN; pH not stated; 500 nM RNA pool, 1 h, 4 C; TDP-43 5, 50, 500 nM; high values mean tight binding
Settings: protein: recombinant; tags: SBP (GST cleaved off with PreScission; pGEX-GST-SBP)
Method in brief: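 Recombinant SBP-tagged TDP-43 at 5, 50 or 500 nM was captured on streptavidin beads, then incubated 1 h at 4 °C with 500 nM of an in vitro-transcribed 260-nt 3′ UTR oligo pool in 25 mM Tris-HCl, 150 mM KCl, 3 mM MgCl2, BSA and SUPERase IN. Bound RNA was washed, eluted with biotin, reverse transcribed, PCR-amplified and sequenced. Binding is R, each oligo's mapped-read-normalized abundance in the bound sample divided by its abundance in input. Duplicates used two independent protein batches.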

Binder	binding signal
B1	0.983 R (bound/input frequency ratio)
B2	2.29 R (bound/input frequency ratio)
B3	0.437 R (bound/input frequency ratio)
B4	8.87 R (bound/input frequency ratio)
B5	8.63 R (bound/input frequency ratio)
B6	3.59 R (bound/input frequency ratio)
B7	2.07 R (bound/input frequency ratio)
B8	0.458 R (bound/input frequency ratio)
B9	0.881 R (bound/input frequency ratio)
B10	1.57 R (bound/input frequency ratio)
B11	0.533 R (bound/input frequency ratio)
B12	0.716 R (bound/input frequency ratio)
B13	1.62 R (bound/input frequency ratio)
B14	0.484 R (bound/input frequency ratio)
B15	0.356 R (bound/input frequency ratio)
B16	0.157 R (bound/input frequency ratio)
